The record followed here is PubChem BioAssay (NCATS).

Inconclusive results are not listed. Unmarked numbers belong to inactive results. Activity calls are given as the source filed them. Calls come from the whole dose curve; as a rule, active = well fitted curve in the direction sought with a large enough effect; inconclusive = small, poorly fitted or top-dose-only effect, or another doubt; inactive = no such curve, though single readings can be large; an effect the other way counts as inactive or inconclusive.

System in the first assay: not listed separately
Put plainly: qHTS to identify inhibitors of the type 1 interferon - major histocompatibility complex class I in skeletal muscle: primary screen against the NCATS Mechanism Interrogation Plate v5.0 (MIPE) Libary (AID 1347411).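 For activity change, negative = inhibition: plate controls were vehicle for no effect and reference inhibitor for full effect.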 Note: nearly all actives have a fitted effect of over 65% in size. Note: potency is the fitted concentration of half-maximal effect. As to conditions: iHSKM cells + IFN-b, HiBiT-tagged MHC-I luminescence, 24 h; series mostly up to 45.8 µM; activity change, negative = inhibition: at the top concentration. The method, boiled down: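 Immortalized human myoblasts (C25cl48) with HiBit knocked into endogenous HLA-B*08:01 were stimulated with 4 ng/ml IFN-beta and given compounds in 11-point 1:3 titration from 46 uM. After 24 h at 37 C, lytic HiBiT luminescence was read.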
(qHTS replaces the single test concentration by a dilution series.)
Consider `CCN(CC)CCCCNc1ncc2cc(-c3cc(OC)cc(OC)c3)c(NC(=O)NC(C)(C)C)nc2n1`, for which the Potency is 29.4 µM (active).
Consider `C=CC(=O)Nc1cc2c(Nc3ccc(F)c(Cl)c3)ncnc2cc1OCCCN1CCOCC1`, for which the Potency was 11.7 µM (active).
In the case of `C[C@@H](Oc1cc(-n2cnc3ccc(CN4CCN(C)CC4)cc32)sc1C(N)=O)c1ccccc1C(F)(F)F`, the Potency is 20.8 µM (active).
The same measure, in the same setting: the value for `CC[C@H](CO)Nc1nc(NCc2ccccc2)c2ncn(C(C)C)c2n1` was 29.4 µM (active).
As for `CN(C)CC(C)(C)CNc1nn2c(-c3ccccc3)nnc2cc1C1CCC1`, the “activity change, negative = inhibition” value is 1.6%.
With `O=c1[nH]c(=O)n(C2CCCO2)cc1F` (configuration not stated), the “activity change, negative = inhibition” value was 1.14%.
On the same count and under the same terms, then `COC(=O)C1=C(C)NC(C)=C(C(=O)OCCN2CCN(C(c3ccccc3)c3ccccc3)CC2)C1c1cccc([N+](=O)[O-])c1` (configuration not stated), with -38.8%.
For the molecule `CC(C)c1ccc(Cn2ccc3c4c(N)nc(NC5CC5)nc4ccc32)cc1`, the Potency was 4.66 µM (active).
Regarding `CC(C)(C)c1cc(C(C)(C)C)c(NC(=O)c2c[nH]c3ccccc3c2=O)cc1O`, the Potency was 23.4 µM (active).
In the case of `CC[C@@H]1C(=O)N(C)c2cnc(Nc3ccc(C(=O)NC4CCC(N5CCN(CC6CC6)CC5)CC4)cc3OC)nc2N1C(C)C` (some centres not stated), the Potency was 6.58 µM (active).

For the next assay, the target named is Calcium and integrin-binding protein 1 (Homo sapiens) (UniProt Q99828). Put plainly: Primary qHTS for Identification of Calcium Integrin Binding Protein 1 (CIB1) Competitor (AID 1508620).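 Note: GST tagged CIB1 binding a fluorescein labelled alphaIIb integrin peptide tracer; top concentration of the series differs between compounds; % is set by controls: 0 for no effect and ±100 for the full control effect.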 The settings on record: CIB1-GST / FITC-alphaIIb peptide fluorescence polarization; series mostly up to 57.7 µM; activity change, negative = inhibition: at the top concentration. The method, boiled down: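 CIB1-GST (1 uM final) and compound incubated 15 min at room temperature before adding FITC-alphaIIb peptide tracer (100 nM final). Competition for binding read by fluorescence polarization (ex 480, em 540) after another 15 min at room temperature.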
Calcium and integrin-binding protein 1 (Homo sapiens), sequence (Q99828 whole entry, looked up): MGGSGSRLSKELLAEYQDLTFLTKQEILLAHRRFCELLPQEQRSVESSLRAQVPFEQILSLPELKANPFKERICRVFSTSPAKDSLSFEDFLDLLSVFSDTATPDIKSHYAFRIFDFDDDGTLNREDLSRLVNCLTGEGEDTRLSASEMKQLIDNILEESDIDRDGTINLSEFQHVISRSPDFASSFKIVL
With `COc1ccc(C(=O)CC2(O)C(=O)Nc3c(Cl)ccc(Cl)c32)cc1` (configuration not stated), the outcome was inactive.
Take `C=CC(=O)Nc1cc2c(Nc3ccc(F)c(Cl)c3)ncnc2cc1C#CC(C)(C)N1CCN(C)CC1`: the “activity change, negative = inhibition” value was -3.31%.
On the same count and under the same terms, the value for `CC(=O)OCC(=O)[C@@]1(O)[C@H](C)C[C@H]2[C@@H]3C=C(C)C4=Cc5c(cnn5-c5ccccc5)C[C@]4(C)[C@@H]3[C@@H](O)C[C@@]21C` was -8.51%.
For the molecule `CN(C)CCCN=c1c2ccccc2n(C)c2[nH]c(=O)n(C)c(=O)c12`, the “activity change, negative = inhibition” value was -5.49%.
Still for that read-out and setting: then `O=C(NC1CCNCC1)c1[nH]ncc1NC(=O)c1c(Cl)cccc1Cl`, with -3.17%.
Consider `O=C(O)c1ccc2c(c1)nc(Nc1cccc(Cl)c1)c1ccncc12`, for which the result was inactive.
With `Cc1cc(Nc2cc(NC(=O)c3c(Cl)cccc3Cl)ccn2)nc(N)n1`, the “activity change, negative = inhibition” value was -7.4%.
On the same count and under the same terms, then `CC[C@@H]1C(=O)N(C)c2cnc(Nc3ccc(C(=O)NC4CCN(C)CC4)cc3OC)nc2N1C1CCCC1`, with -4.22%; and `CC(C)C[C@H](NC(=O)CNC(=O)c1cc(Cl)ccc1Cl)B(O)O`, with -0.746%; and `CN1c2cc(O)c(N=NC(N)=O)cc2CC1S(=O)(=O)O` (configuration not stated), with -4.12%.
Same read-out and setting: the value for `O=C(NCCCNc1nc(Nc2cccc(NC(=O)N3CCCC3)c2)ncc1I)c1cccs1` was 2.45%.
In the case of `Nc1nc(-c2nn(Cc3ccccc3F)c3ncccc23)nc(N)c1N1CCOCC1`, the “activity change, negative = inhibition” value is -4.47%.
For `Nc1nc(NCCNc2ncc(-n3ccnc3)c(-c3ccc(Cl)cc3Cl)n2)ccc1[N+](=O)[O-]`, the outcome was inactive.
On to `O=C(O)CCCc1c[nH]c2ccccc12`, for which the outcome was inactive.
For `CN(c1ncccc1CNc1nc(Nc2ccc3c(c2)CC(=O)N3)ncc1C(F)(F)F)S(C)(=O)=O`, the “activity change, negative = inhibition” value is -3.87%.
As to `O=C(NCCS(=O)(=O)c1ccc(C(F)(F)F)cn1)c1ccc(Cl)cc1`, the “activity change, negative = inhibition” value is 0.869%.
Still for that read-out and setting: then `COc1ccc(CC2SC(=O)NC2=O)cc1C(=O)NCc1ccc(C(F)(F)F)cc1` (configuration not stated), with 0.502%.
For `C[C@@H](Oc1cc(-c2cnn(C3CCNCC3)c2)cnc1N)c1c(Cl)ccc(F)c1Cl`, the result was inactive.
In the case of `CC(=O)OCCN1C(=O)c2c(C)nc3ccc(S(=O)(=O)N4CCOCC4)cc3c2C1=O`, the “activity change, negative = inhibition” value was 0.178%.
The same measure, in the same setting: the value for `O=C(O)[C@H](Cc1c[nH]c2ccccc12)N1C(=O)c2ccccc2C1=O` was -0.0174% [at 114 µM]; that for `COC(=O)C[C@](O)(CCCC(C)(C)O)C(=O)O[C@@H]1C(OC)=C[C@]23CCCN2CCc2cc4c(cc2[C@H]13)OCO4` was -3.32%.
Consider `CCN(CC)CCCCNc1ncc2cc(-c3cc(OC)cc(OC)c3)c(NC(=O)NC(C)(C)C)nc2n1`, for which the “activity change, negative = inhibition” value is -2.73%.
As to `C=CC(=O)Nc1cc2c(Nc3ccc(F)c(Cl)c3)ncnc2cc1OCCCN1CCOCC1`, the “activity change, negative = inhibition” value is -2.37% [at 114 µM].
As for `C[C@@H](Oc1cc(-n2cnc3ccc(CN4CCN(C)CC4)cc32)sc1C(N)=O)c1ccccc1C(F)(F)F`, the “activity change, negative = inhibition” value is -5.79%.
For `CN(C)CC(C)(C)CNc1nn2c(-c3ccccc3)nnc2cc1C1CCC1`, the result was inactive.
`COC(=O)C1=C(C)NC(C)=C(C(=O)OCCN2CCN(C(c3ccccc3)c3ccccc3)CC2)C1c1cccc([N+](=O)[O-])c1` (configuration not stated): the “activity change, negative = inhibition” value is 1.42% [at 114 µM].
On the same count and under the same terms, the value for `CC(C)(C)c1cc(C(C)(C)C)c(NC(=O)c2c[nH]c3ccccc3c2=O)cc1O` was -1.35%.
